Source: PubChem
Only some compounds are listed: those with a hit (about 1.8% of all), similar ones and a draw of the others.
PERK inh: block of dimerizer-induced PERK translation repression, primary screen, PERK inhibitor project, CHO PERK-DD cells, SEAP luminescence, HTS | CHO PERK-DD fusion, SEAP luminescence translation reporter | inhibition, % at 5.6 µM | 220,000 tested, 0.17% active | AID 1416, 2008;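 active = inhibition above the mean inhibition of all tested compounds plus 3 SD, set separately per screening campaign, cut at about 2.9% in these data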;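 also: PERK kinase domain activated by AP20187 dimerizer at 100 nM; 0% = DMSO with dimerizer and 100% = rapamycin at 8.4 µM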
PGE2 EP2 inh: human EP2 receptor antagonists, primary screen, TR-FRET cAMP, C6 glioma cells. inhibition, % at 25 µM. C6 glioma cells expressing human EP2; cells stimulated with saturating PGE2. Prostaglandin E2 receptor EP2 subtype (Homo sapiens), P43116. 260,000 tested, 0.52% active. AID 1422, 2008;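 active = percent inhibition above 40 after rounding to a whole number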;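 also: rat C6 glioma host cells with rolipram phosphodiesterase inhibitor present; the protocol text gives 20 µM as final concentration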
eIF4E-4G inh: eIF4E–eIF4G protein interaction inhibitors, primary screen, biochemical, uHTS, TR-FRET, eIF4GI fragment; AID 782, 2007; TR-FRET eIF4E-eIF4GI(517-606) binding, 2 h; inhibition, % at 21.7 µM; 220,000 tested, 0.37% active;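 active = inhibition above about 30%, limit read from the data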;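 also: 0% = full FRET control wells and 100% = background wells lacking eIF4GI fragment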
EP2 mod: EP2 receptor modulators, cAMP readout, primary screen, cell-based, HTRF cAMP, PGE2 stimulation | AID 940, 2007 | 260,000 tested, 0.83% active | Prostaglandin E2 receptor EP2 subtype (Homo sapiens), P43116 | induction, % at 25 µM | EP2-expressing cells, cAMP HTRF FRET, PGE2 co-stimulation;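 active = compounds whose cAMP rise, as percent of the full-agonist control response, exceeds 60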;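 also: rat C6 glioma line stably carrying human EP2 under a CMV promoter; the protocol text gives 20 µM as final concentration; 100% = response of wells given 1 µM PGE2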
* marks the source's active call; other numbers are inactive results; / = not tested or not shown; ! = not active in a repeat; [ ] = remark or other dose.

SMILES	PERK inh	PGE2 EP2 inh	eIF4E-4G inh	EP2 mod
C=CCN(c1ccccc1)S(=O)(=O)c1cccc(C(=O)O)c1	3.4*	16	0	46
CCOc1cc(/C=N/NC(=O)Cn2nc([N+](=O)[O-])cc2C)cc(Br)c1OCc1ccccc1F	0	1	6	3
CSc1ccccc1NC(=O)c1ccccc1C	2	11	47*	8
c1cc2c3c(cccc3c1)NC1(CCCCCC1)N2	1	7	-11	-27
COc1ccc(OC)c(C2/C(=C(/O)c3ccc(C)cc3)C(=O)C(=O)N2CC(C)O)c1 (centres undefined)	/	8	/	20
COc1cc(/C=C\c2nc(O)c([N+](=O)[O-])c(=O)[nH]2)cc(OC)c1	/	12	/	-11
CC1(C)CC(=O)C(C(c2ccccc2F)C2C(=O)CC(C)(C)CC2=O)C(=O)C1	0	18	2	-8
Cn1c(C2CCCCC2)nc2c1c(=O)[nH]c(=O)n2Cc1ccccc1	-1	8	1	65*
S=c1nc(Cc2ccc(Cl)cc2)[nH]c2ccccc12	0	3	0	19
CCC(C)n1nnc2c(=O)oc3ccccc3c21 (centres undefined)	1	9	1	-17
COc1ccccc1NC(=O)N1CCCC1C(=O)Nc1ccc(Cl)cc1 (centres undefined)	/	8	/	-7
O=C1/C(=C\c2ccccc2)[C@@H](NC2CCCCC2)c2ccccc21	/	58*	/	-2
CCOc1cc(/C=N/NC(N)=O)cc(Br)c1OCc1ccccc1F	0	5	1	62*
CC(C)(C)N(Cc1ccccc1)C(=O)c1ccc(Cl)cc1[N+](=O)[O-]	1	1	-2	63*
CCOc1cc(CN2CCN(Cc3cc(OC)c(OC)c(OC)c3)CC2)ccc1OC	/	9	/	6
COc1ccc2nc(C)cc(SCC(=O)N/N=C/c3ccc(O)c(O)c3)c2c1	1	6	-1	-80
Cc1ccc(/C=C/C(O)=C2/C(=O)N(C)C3(C)CC2c2ccccc2O3)cc1 (centres undefined)	0	6	97*	20
COc1ccc(C(C)=O)cc1CSc1nc2ccccc2c(=O)n1-c1cccc(C)c1	0	9	2	28
Oc1cc(CN2COc3ccccc32)c(O)cc1CNC1CCCCC1	/	118*	/	2
CCc1nc2ccccc2n1CCOC	/	18	/	6
CCCNc1nc(-c2ccccc2)c(C(=O)OCC)cc1C#N	-1	10	3	37
CC(=O)Nc1ccc(S(=O)(=O)N2CC=C[C@H]2C(=O)NC2CC2)cc1	/	/	/	-18
CC(=O)Nc1ccnc(-c2cccnc2)n1	1	7	86*	14
O=[N+]([O-])c1cnc(Sc2ccncn2)s1	0	70*	5	-44
Cn1cccc1/C=C1\SC(=S)N(NC(=O)c2ccccc2O)C1=O	1	6	-5	-25
SMILES	PERK inh	PGE2 EP2 inh	eIF4E-4G inh	EP2 mod
CC(C)(C)NC(=O)C12CCC(C)(c3nc4ccccc4nc31)C2(C)C (centres undefined)	-1	4	1	64*
COc1ccc2c(c1)cc(C)c1nn(CC(=O)N3CCCCCC3)c(=O)n12	/	6	/	-29
CNC(=O)COc1ccc(S(=O)(=O)Nc2ccc(OC)cc2)cc1	3.6*	8	4	-26
COc1ccc(-c2nn3c(C4CCCCC4)nnc3s2)cc1OC	-1	7	3	61*
O=C(O)c1cccc(N2C(=O)/C(=C/c3ccc(SCc4ccc(Cl)cc4)o3)SC2=S)c1	3	5	49*	35
CS(=O)(=O)Nc1ccc(Nc2c3ccccc3nc3ccccc23)cc1	/	64*	/	-18
c1cc2c3c(cccc3c1)NC1(CCC3(CC1)Nc1cccc4cccc(c14)N3)N2	-1	89*	11	-42
O=C1Nc2ccccc2N(O)N1c1cc(-c2ccccc2Cl)no1	3.2*	4	-1	20
O=C(CCc1ccccc1)NCc1nc(-c2ccncc2)n[nH]1	/	7	/	13
Nc1nc(SCc2ccc([N+](=O)[O-])cc2)c2ncn([C@@H]3O[C@H](CO)[C@H](O)C3O)c2n1 (some centres undefined)	/	12	/	-14
Cc1ccc2[nH]c(=O)c(CN(Cc3nnnn3C3CCCCC3)C3CCCCC3)cc2c1	/	5	/	69*
